# Measured values as given in the supplement of paper PMC8728848.
# The sample as a whole holds a higher share of the strongest signals than the screen did.
# Columns and labels:
# Test in all cases: glycan array binding signal (z-score within array); higher = stronger binding
# Conditions in all cases: glycan notation: IUPAC condensed, linker removed
# [1] = molecular target: Fuc(a1-2)Gal(b1-3)GalNAc(b1-3)Gal
# Procedure, shortened: (§1)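 Glycan array data came from 3228 arrays in the Consortium for Functional Glycomics database, and only arrays with an available protein sequence were kept. Glycan names were put into IUPAC-condensed notation, and columns mapping to the same glycan were averaged. The binding signal is a within-array Z-score, averaged across arrays of one protein sequence run at different concentrations or buffers and across linkers. A negative Z-score can be read as non-binding.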
# [2] = molecular target: Fuc(a1-2)Gal(b1-3)GalNAc(b1-3)Gal(a1-4)Gal(b1-4)Glc
# Procedure, shortened: as §1
# Fuc(a1-2)Gal(b1-3)GlcNAc = molecular target: Fuc(a1-2)Gal(b1-3)GlcNAc
# Procedure, shortened: as §1
# [3] = molecular target: Fuc(a1-2)[Gal(a1-3)]Gal(b1-3)GalNAc(b1-3)Gal(a1-4)Gal(b1-4)Glc
# Procedure, shortened: as §1
# [4] = molecular target: Fuc(a1-2)[Gal(a1-3)]Gal(b1-3)GlcNAc
# Procedure, shortened: as §1
# [5] = molecular target: Fuc(a1-2)[GalNAc(a1-3)]Gal(b1-4)GlcNAc(b1-3)Gal(b1-4)GlcNAc(b1-3)Gal(b1-4)GlcNAc
# Procedure, shortened: as §1
# [6] = molecular target: Fuc(a1-2)[GalNAc(a1-3)]Gal(b1-4)[Fuc(a1-3)]GlcNAc
# Procedure, shortened: as §1
# [7] = molecular target: Fuc(a1-2)[GalNAc(b1-3)]Gal
# Procedure, shortened: as §1
# Fuc(a1-3)GlcNAc = molecular target: Fuc(a1-3)GlcNAc
# Procedure, shortened: as §1
# [8] = molecular target: Fuc(a1-3)[Gal(b1-4)]GlcNAc(b1-2)Man
# Procedure, shortened: as §1
# Gal(a1-3)Gal(b1-3)GlcNAc = molecular target: Gal(a1-3)Gal(b1-3)GlcNAc
# Procedure, shortened: as §1
# [9] = molecular target: Gal(a1-3)Gal(b1-3)GlcNAc(b1-2)Man(a1-3)[Gal(a1-3)Gal(b1-3)GlcNAc(b1-2)Man(a1-6)]Man(b1-4)GlcNAc(b1-4)GlcNAc
# Procedure, shortened: as §1
# [10] = molecular target: Gal(a1-3)Gal(b1-4)GlcNAc(b1-3)GalNAc
# Procedure, shortened: as §1
# [11] = molecular target: Gal(a1-4)Gal(b1-4)GlcNAc(b1-2)Man(a1-3)[Gal(a1-4)Gal(b1-4)GlcNAc(b1-2)Man(a1-6)]Man(b1-4)GlcNAc(b1-4)GlcNAc
# Procedure, shortened: as §1
# Gal(b1-2)Gal = molecular target: Gal(b1-2)Gal
# Procedure, shortened: as §1
# Gal(b1-3)Gal(b1-4)GlcNAc = molecular target: Gal(b1-3)Gal(b1-4)GlcNAc
# Procedure, shortened: as §1
# [12] = molecular target: Gal(b1-3)GalNAc(a1-3)[Fuc(a1-2)]Gal(b1-4)GlcNAc
# Procedure, shortened: as §1
# [13] = molecular target: Gal(b1-3)GlcNAc(b1-2)Man(a1-3)[Gal(b1-3)GlcNAc(b1-2)Man(a1-6)]Man(b1-4)GlcNAc(b1-4)[Fuc(a1-6)]GlcNAc
# Procedure, shortened: as §1
# [14] = molecular target: Gal(b1-3)GlcNAc(b1-2)[Gal(b1-3)GlcNAc(b1-6)]Man(a1-6)[Gal(b1-3)GlcNAc(b1-2)Man(a1-3)]Man(b1-4)GlcNAc(b1-4)GlcNAc
# Procedure, shortened: as §1
# Gal(b1-4)Gal = molecular target: Gal(b1-4)Gal
# Procedure, shortened: as §1
# Gal(b1-4)GlcNAc = molecular target: Gal(b1-4)GlcNAc
# Procedure, shortened: as §1
# [15] = molecular target: Gal(b1-4)GlcNAc(b1-2)[Gal(b1-4)GlcNAc(b1-4)]Man(a1-3)[Gal(b1-4)GlcNAc(b1-2)[Gal(b1-4)GlcNAc(b1-6)]Man(a1-6)]Man(b1-4)GlcNAc(b1-4)GlcNAc
# Procedure, shortened: as §1
# [16] = molecular target: Gal(b1-4)GlcNAc(b1-3)Gal(b1-4)GlcNAc(b1-3)Gal(b1-4)GlcNAc(b1-3)Gal(b1-4)GlcNAc(b1-2)[Gal(b1-4)GlcNAc(b1-3)Gal(b1-4)GlcNAc(b1-3)Gal(b1-4)GlcNAc(b1-3)Gal(b1-4)GlcNAc(b1-6)]Man(a1-6)[Gal(b1-4)GlcNAc(b1-3)Gal(b1-4)GlcNAc(b1-3)Gal(b1-4)GlcNAc(b1-3)Gal(b1-4)GlcNAc(b1-2)Man(a1-3)]Man(b1-4)GlcNAc(b1-4)[Fuc(a1-6)]GlcNAc
# Procedure, shortened: as §1
# [17] = molecular target: Gal(b1-4)GlcNAc(b1-3)Gal(b1-4)GlcNAc(b1-3)Gal(b1-4)GlcNAc(b1-3)Gal(b1-4)GlcNAc(b1-3)Gal(b1-4)GlcNAc(b1-2)Man(a1-3)[Gal(b1-4)GlcNAc(b1-3)Gal(b1-4)GlcNAc(b1-3)Gal(b1-4)GlcNAc(b1-3)Gal(b1-4)GlcNAc(b1-3)Gal(b1-4)GlcNAc(b1-2)Man(a1-6)]Man(b1-4)GlcNAc(b1-4)GlcNAc
# Procedure, shortened: as §1
# [18] = molecular target: Gal(b1-4)GlcNAc(b1-3)Gal(b1-4)[Fuc(a1-3)]GlcNAc(b1-3)Gal(b1-4)[Fuc(a1-3)]GlcNAc
# Procedure, shortened: as §1
# Gal3S(b1-3)GlcNAc = molecular target: Gal3S(b1-3)GlcNAc
# Procedure, shortened: as §1
# Gal3S(b1-4)Glc6S = molecular target: Gal3S(b1-4)Glc6S
# Procedure, shortened: as §1
# [19] = molecular target: Gal3S(b1-4)[Fuc(a1-3)]Glc6S
# Procedure, shortened: as §1
# [20] = molecular target: Gal3S(b1-4)[Fuc(a1-3)]GlcNAc6S
# Procedure, shortened: as §1
# Gal4S6S(b1-4)GlcNAc = molecular target: Gal4S6S(b1-4)GlcNAc
# Procedure, shortened: as §1
# Gal6S(b1-4)GlcNAc = molecular target: Gal6S(b1-4)GlcNAc
# Procedure, shortened: as §1
# [21] = molecular target: GalNAc(b1-3)Gal(a1-4)Gal(b1-4)GlcNAc
# Procedure, shortened: as §1
# [22] = molecular target: GalNAc(b1-3)Gal(a1-6)Gal(b1-4)Glc
# Procedure, shortened: as §1
# GalNAc(b1-4)GlcNAc = molecular target: GalNAc(b1-4)GlcNAc
# Procedure, shortened: as §1
# [23] = molecular target: GlcNAc(a1-4)Gal(b1-4)GlcNAc
# Procedure, shortened: as §1
# [24] = molecular target: GlcNAc(a1-4)Gal(b1-4)GlcNAc(b1-3)Gal(b1-4)[Fuc(a1-3)]GlcNAc(b1-3)Gal(b1-4)[Fuc(a1-3)]GlcNAc
# Procedure, shortened: as §1
# [25] = molecular target: GlcNAc(b1-3)Gal(b1-4)GlcNAc(b1-2)Man(a1-3)[GlcNAc(b1-3)Gal(b1-4)GlcNAc(b1-2)Man(a1-6)]Man(b1-4)GlcNAc(b1-4)[Fuc(a1-6)]GlcNAc
# Procedure, shortened: as §1
# Kdn(a2-3)Gal(b1-4)Glc = molecular target: Kdn(a2-3)Gal(b1-4)Glc
# Procedure, shortened: as §1
# [26] = molecular target: Neu5Ac(a2-3)Gal(b1-3)GlcNAc(b1-3)Gal(b1-4)GlcNAc
# Procedure, shortened: as §1
# [27] = molecular target: Neu5Ac(a2-3)Gal(b1-3)GlcNAc(b1-6)GalNAc
# Procedure, shortened: as §1
# [28] = molecular target: Neu5Ac(a2-3)Gal(b1-4)GlcNAc(b1-2)Man(a1-3)[Neu5Ac(a2-6)Gal(b1-4)GlcNAc(b1-2)Man(a1-6)]Man(b1-4)GlcNAc(b1-4)GlcNAc
# Procedure, shortened: as §1
# [29] = molecular target: Neu5Ac(a2-3)Gal(b1-4)GlcNAc(b1-2)[Neu5Ac(a2-3)Gal(b1-4)GlcNAc(b1-6)]Man(a1-6)[Neu5Ac(a2-3)Gal(b1-4)GlcNAc(b1-2)Man(a1-3)][GlcNAc(b1-4)]Man(b1-4)GlcNAc(b1-4)GlcNAc
# Procedure, shortened: as §1
# [30] = molecular target: Neu5Ac(a2-3)Gal(b1-4)GlcNAc(b1-3)Gal
# Procedure, shortened: as §1
# [31] = molecular target: Neu5Ac(a2-3)Gal(b1-4)GlcNAc(b1-3)Gal(b1-4)GlcNAc(b1-3)Gal(b1-4)GlcNAc(b1-2)Man(a1-3)[Neu5Ac(a2-3)Gal(b1-4)GlcNAc(b1-3)Gal(b1-4)GlcNAc(b1-3)Gal(b1-4)GlcNAc(b1-2)Man(a1-6)]GalNAc
# Procedure, shortened: as §1
# [32] = molecular target: Neu5Ac(a2-3)Gal(b1-4)GlcNAc(b1-3)[Neu5Ac(a2-3)Gal(b1-4)GlcNAc(b1-6)]GalNAc
# Procedure, shortened: as §1
# [33] = molecular target: Neu5Ac(a2-3)Gal(b1-4)GlcNAc(b1-6)[Gal(b1-3)]GalNAc
# Procedure, shortened: as §1
# [34] = molecular target: Neu5Ac(a2-6)Gal(b1-3)GlcNAc(b1-3)[Gal(b1-4)GlcNAc(b1-6)]Gal(b1-4)Glc
# Procedure, shortened: as §1
# [35] = molecular target: Neu5Ac(a2-6)Gal(b1-4)GlcNAc(b1-2)Man(a1-3)[Gal(b1-4)GlcNAc(b1-2)Man(a1-6)]Man(b1-4)GlcNAc(b1-4)GlcNAc
# Procedure, shortened: as §1
# [36] = molecular target: Neu5Ac(a2-6)Gal(b1-4)GlcNAc(b1-6)[Gal(b1-3)GlcNAc(b1-3)]Gal(b1-4)Glc
# Procedure, shortened: as §1
# [37] = molecular target: Neu5Ac(a2-6)GlcNAc(b1-4)GlcNAc(b1-4)GlcNAc
# Procedure, shortened: as §1
binder,measurement,setting,value
FimA-N1 (Actinomyces oris) (protein) MHHHHHHSSGVDLGTENLYFQSNATETPNYGNIKTDATGSLVIHKHLTGGGKDIGTPTGTAQNADDKGPAVEGVVFTAYPITDINLKDPAGWDTISNLSRTGVPDSACANPAAPTLGAHQFGTPKVSPATTKEGLATITEMPVQAYLVCETTTPGDIVQKAKPFVVTIPHPNTAAGADGQWIYDVNVYPKNEAIDVDKTIQAQK,glycan array binding signal (z-score),[1],2.83
same,glycan array binding signal (z-score),[2],-0.245
same,glycan array binding signal (z-score),Fuc(a1-2)Gal(b1-3)GlcNAc,-0.136
same,glycan array binding signal (z-score),[3],0.011
same,glycan array binding signal (z-score),[4],1.81
same,glycan array binding signal (z-score),[5],-0.23
same,glycan array binding signal (z-score),[6],0.129
same,glycan array binding signal (z-score),[7],1.69
same,glycan array binding signal (z-score),Fuc(a1-3)GlcNAc,-0.336
same,glycan array binding signal (z-score),[8],0.002
same,glycan array binding signal (z-score),Gal(a1-3)Gal(b1-3)GlcNAc,1.89
same,glycan array binding signal (z-score),[9],-0.21
same,glycan array binding signal (z-score),[10],-0.363
same,glycan array binding signal (z-score),[11],0.207
same,glycan array binding signal (z-score),Gal(b1-2)Gal,1.45
same,glycan array binding signal (z-score),Gal(b1-3)Gal(b1-4)GlcNAc,-0.145
same,glycan array binding signal (z-score),[12],-0.448
same,glycan array binding signal (z-score),[13],-0.504
same,glycan array binding signal (z-score),[14],3.13
same,glycan array binding signal (z-score),Gal(b1-4)Gal,-0.308
same,glycan array binding signal (z-score),Gal(b1-4)GlcNAc,-0.171
same,glycan array binding signal (z-score),[15],-0.483
same,glycan array binding signal (z-score),[16],1.54
same,glycan array binding signal (z-score),[17],3.32
same,glycan array binding signal (z-score),[18],-0.434
same,glycan array binding signal (z-score),Gal3S(b1-3)GlcNAc,-0.055
same,glycan array binding signal (z-score),Gal3S(b1-4)Glc6S,3.06
same,glycan array binding signal (z-score),[19],1.9
same,glycan array binding signal (z-score),[20],7.57
same,glycan array binding signal (z-score),Gal4S6S(b1-4)GlcNAc,0.072
same,glycan array binding signal (z-score),Gal6S(b1-4)GlcNAc,0.396
same,glycan array binding signal (z-score),[21],0.521
same,glycan array binding signal (z-score),[22],-0.352
same,glycan array binding signal (z-score),GalNAc(b1-4)GlcNAc,-0.187
same,glycan array binding signal (z-score),[23],-0.509
same,glycan array binding signal (z-score),[24],0.476
same,glycan array binding signal (z-score),[25],-0.002
same,glycan array binding signal (z-score),Kdn(a2-3)Gal(b1-4)Glc,0.117
same,glycan array binding signal (z-score),[26],-0.463
same,glycan array binding signal (z-score),[27],0.079
same,glycan array binding signal (z-score),[28],-0.244
same,glycan array binding signal (z-score),[29],-0.572
same,glycan array binding signal (z-score),[30],-0.466
same,glycan array binding signal (z-score),[31],2.52
same,glycan array binding signal (z-score),[32],-0.03
same,glycan array binding signal (z-score),[33],-0.173
same,glycan array binding signal (z-score),[34],-0.454
same,glycan array binding signal (z-score),[35],6.46
same,glycan array binding signal (z-score),[36],-0.313
same,glycan array binding signal (z-score),[37],0.006
